Measurements as given in PubChem BioAssay (NCI).
Compounds without any hit were thinned out: in the full panel of roughly 79,000, 15% have a hit. Active and inactive are the calls of the source. No stated cut-off is given here; in the data, active means growth inhibition above about 70%; inactive means the rest.

Experiments:
[1] = NCI Yeast Anticancer Drug Screen. Data for the rad52 strain (AID 147);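 further: 0% = growth of vehicle-treated control cultures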; settings: S. cerevisiae rad52 mutant growth inhibition, hits give high values
In short: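 Yeast strain carrying a DNA damage repair alteration was exposed to test compounds. Growth inhibition was measured relative to vehicle-treated controls.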

[2] = NCI Yeast Anticancer Drug Screen. Data for the wt1 strain (AID 149);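 further: 0% = growth of vehicle-treated wt1 cultures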; settings: S. cerevisiae wt1 strain (SPY 50644) growth inhibition, hits give high values
In short: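 Compounds are added to wt1 yeast cultures. Growth is then measured. Inhibition is expressed relative to vehicle-treated controls.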

[3] = NCI Yeast Anticancer Drug Screen. Data for the rad50EPP+ strain (AID 151);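 further: 0% = growth of vehicle-treated control cultures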; settings: S. cerevisiae rad50 mutant strain, hits give high values
In short: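 Yeast strain carrying rad50 alteration (rad50EPP+) exposed to compounds; growth inhibition measured relative to vehicle-treated controls.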

[4] = NCI Yeast Anticancer Drug Screen. Data for the mgt1 strain (AID 153); settings: S. cerevisiae mgt1 mutant growth inhibition, hits give high values
In short: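 Yeast mgt1 strain (DNA repair/cell-cycle alteration panel) exposed to compounds; growth inhibition measured relative to vehicle-treated controls.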

[5] = NCI Yeast Anticancer Drug Screen. Data for the rad50 strain (AID 155);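 further: 0% = growth of vehicle-only cultures of the same strain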; settings: S. cerevisiae rad50 strain growth inhibition, hits give high values
In short: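 Inhibition values express reduced yeast growth in compound-treated cultures relative to vehicle-treated controls.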

[6] = NCI Yeast Anticancer Drug Screen. Data for the mec2-1 strain (AID 157); settings: S. cerevisiae mec2-1 strain, hits give high values
In short: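 mec2-1 yeast strain, carrying an alteration in DNA damage repair or cell cycle control, was exposed to compounds; growth inhibition was measured relative to vehicle-treated controls.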

[7] = NCI Yeast Anticancer Drug Screen. Data for the rad14 strain (AID 159);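 further: 0% = growth of vehicle-treated control cultures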; settings: S. cerevisiae rad14 strain growth inhibition, hits give high values
In short: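 A mutant yeast strain defective in DNA damage repair is treated with compound; inhibition of its growth is scored against untreated, vehicle-exposed cultures.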

[8] = NCI Yeast Anticancer Drug Screen. Data for the sgs1 mgt1 strain (AID 161);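 further: 0% = growth of cultures given vehicle only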; settings: S. cerevisiae sgs1 mgt1 strain, hits give high values
In short: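 Compounds are added to genetically altered yeast, and growth is compared with cultures given vehicle alone to give percent inhibition.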

[9] = NCI Yeast Anticancer Drug Screen. Data for the CLN2oe strain (AID 163);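 further: 0% = growth of vehicle-only control cultures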; settings: S. cerevisiae CLN2oe strain, hits give high values
In short: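 Yeast cells carrying a defined cell-cycle control alteration were exposed to test compounds. Growth inhibition was scored against vehicle-treated control cultures.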

[10] = NCI Yeast Anticancer Drug Screen. Data for the cln2 rad14 strain (AID 165);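 further: 0% = growth equal to vehicle treated cultures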; settings: S. cerevisiae cln2 rad14 strain, hits give high values
In short: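 Yeast carrying cln2 and rad14 alterations (cell cycle control and DNA damage repair) were exposed to compounds. Growth inhibition was measured against vehicle-treated controls.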

[11] = NCI Yeast Anticancer Drug Screen. Data for the bub3 strain (AID 167); settings: S. cerevisiae bub3 mutant strain, hits give high values
In short: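 Steps: expose the mutant yeast strain to compound; grow alongside vehicle-treated cultures; measure growth; express inhibition against the vehicle cultures.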

[12] = NCI Yeast Anticancer Drug Screen. Data for the wt2 strain (AID 169);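 further: 0% = growth of vehicle-treated yeast cultures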; settings: S. cerevisiae wt2 strain growth inhibition, hits give high values
In short: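 Yeast cells were exposed to test compounds, and growth inhibition was measured relative to vehicle-treated controls.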

[13] = NCI Yeast Anticancer Drug Screen. Data for the mlh1 strain (AID 171);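 further: 0% = growth of vehicle-treated control cultures of the same strain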; settings: S. cerevisiae mlh1 strain growth inhibition, hits give high values
In short: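 Yeast carrying a defined genetic alteration in DNA damage repair or cell cycle control were exposed to test compounds. Growth inhibition was measured relative to vehicle-treated controls.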

[14] = NCI Yeast Anticancer Drug Screen. Data for the sgs1 strain (AID 173);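 further: 0% = growth of vehicle-only control cultures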; settings: S. cerevisiae sgs1 mutant, hits give high values
In short: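 Yeast mutant strains carrying defined defects in DNA damage repair or cell cycle control were exposed to test compounds. Growth inhibition was scored against vehicle-treated controls.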

[15] = NCI Yeast Anticancer Drug Screen. Data for the mlh1 rad18 strain (AID 175); settings: S. cerevisiae mlh1 rad18 strain growth inhibition, hits give high values
In short: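 Growth inhibition of the yeast strain was measured after compound exposure and expressed relative to vehicle-treated controls. The strain carries defined defects in DNA damage repair.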

[16] = NCI Yeast Anticancer Drug Screen. Data for the rad18 strain (AID 177); settings: S. cerevisiae rad18 mutant growth inhibition, hits give high values
In short: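 Yeast carrying a defined DNA damage repair alteration were exposed to compounds. Growth inhibition was expressed relative to vehicle-treated controls.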

[17] = at 5.0 µM (retest, dose inferred, filed as 0.5)
[18] = at 50.0 µM (retest, dose inferred, filed as 5.0)

Measured: growth inhibition

OC(CCNCc1ccccc1)c1ccc2ccccc2c1 (stereo unspecified)
inactive: [1]; at 1.2 µM 15% | [1]; at 3.7 µM 42% | [1]; at 11.0 µM 69% | [2]; at 1.2 µM 2% | [2]; at 3.7 µM 33% | [2]; at 11.0 µM 41% | [2]; at 33.0 µM 60% | [3]; at 1.2 µM -5% | [3]; at 3.7 µM -12% | [3]; at 11.0 µM 13% | [3]; at 33.0 µM 27% | [3]; at 100.0 µM 21% | [4]; at 1.2 µM 14% | [4]; at 3.7 µM 34% | [4]; at 11.0 µM 63% | [5]; at 1.2 µM 15% | [5]; at 3.7 µM 44% | [5]; [17] 22% | [6]; at 1.2 µM -1% | [6]; at 3.7 µM 10% | [6]; [17] 15% | [6]; at 11.0 µM 22% | [6]; at 33.0 µM 47% | [6]; at 50.0 µM 37.9% | [6]; at 100.0 µM 58% | [7]; at 1.2 µM 32% | [7]; at 3.7 µM 56% | [8]; [17] 9% | [9]; at 1.2 µM 19% | [9]; at 3.7 µM 53% | [9]; at 11.0 µM 68% | [10]; [17] 29% | [11]; at 1.2 µM 29% | [11]; at 3.7 µM 45% | [11]; [17] 37% | [11]; at 11.0 µM 68% | [12]; at 1.2 µM 24% | [12]; at 3.7 µM 65% | [13]; at 1.2 µM -4% | [13]; at 3.7 µM 31% | [13]; at 11.0 µM 45% | [14]; at 1.2 µM 18% | [14]; at 3.7 µM 20% | [15]; [17] 51% | [15]; at 50.0 µM 65.7% | [16]; at 1.2 µM -1% | [16]; at 3.7 µM 31% | [16]; at 11.0 µM 45%
active: [1]; at 33.0 µM 87% | [1]; at 100.0 µM 90% | [2]; at 100.0 µM 72% | [4]; at 33.0 µM 84% | [4]; at 100.0 µM 96% | [5]; at 11.0 µM 72% | [5]; at 33.0 µM 92% | [5]; [18] 88% | [5]; at 50.0 µM 75.5% | [5]; at 100.0 µM 94% | [6]; [18] 76% | [7]; at 11.0 µM 85% | [7]; at 33.0 µM 96% | [7]; at 100.0 µM 99% | [8]; [18] 93% | [8]; at 50.0 µM 80.7% | [9]; at 33.0 µM 80% | [9]; at 100.0 µM 93% | [10]; [18] 80% | [10]; at 50.0 µM 75.2% | [11]; at 33.0 µM 91% | [11]; [18] 91% | [11]; at 50.0 µM 72% | [11]; at 100.0 µM 96% | [12]; at 11.0 µM 83% | [12]; at 33.0 µM 95% | [12]; at 100.0 µM 96% | [13]; at 33.0 µM 80% | [13]; at 100.0 µM 95% | [14]; at 11.0 µM 70% | [14]; at 33.0 µM 92% | [14]; at 100.0 µM 95% | [15]; [18] 96% | [16]; at 33.0 µM 70% | [16]; at 100.0 µM 87%

N/C(=N/N=C/c1cc(Br)cc(Br)c1O)NO
active: [1]; at 33.0 µM 90% | [1]; at 100.0 µM 97% | [2]; at 33.0 µM 90% | [2]; at 100.0 µM 98% | [3]; at 100.0 µM 73% | [4]; at 33.0 µM 95% | [4]; at 100.0 µM 98% | [5]; at 33.0 µM 90% | [5]; [18] 99% | [5]; at 50.0 µM 96.1% | [5]; at 100.0 µM 97% | [6]; at 33.0 µM 87% | [6]; [18] 99% | [6]; at 50.0 µM 85.8% | [6]; at 100.0 µM 96% | [7]; at 11.0 µM 82% | [7]; at 33.0 µM 97% | [7]; at 100.0 µM 98% | [8]; [18] 99% | [8]; at 50.0 µM 97.8% | [9]; at 33.0 µM 95% | [9]; at 100.0 µM 98% | [10]; [18] 99% | [10]; at 50.0 µM 92.3% | [11]; at 33.0 µM 93% | [11]; [18] 99% | [11]; at 50.0 µM 87% | [11]; at 100.0 µM 97% | [12]; at 33.0 µM 94% | [12]; at 100.0 µM 98% | [13]; at 33.0 µM 93% | [13]; at 100.0 µM 97% | [14]; at 33.0 µM 93% | [14]; at 100.0 µM 96% | [15]; [18] 99% | [15]; at 50.0 µM 98.7% | [16]; at 11.0 µM 75% | [16]; at 33.0 µM 94% | [16]; at 100.0 µM 97%
inactive: [1]; at 1.2 µM -37% | [1]; at 3.7 µM -26% | [1]; at 11.0 µM 17% | [2]; at 1.2 µM -94% | [2]; at 3.7 µM -40% | [2]; at 11.0 µM -13% | [3]; at 1.2 µM -27% | [3]; at 3.7 µM -24% | [3]; at 11.0 µM -6% | [3]; at 33.0 µM 28% | [4]; at 1.2 µM -36% | [4]; at 3.7 µM -27% | [4]; at 11.0 µM 66% | [5]; at 1.2 µM -39% | [5]; at 3.7 µM -34% | [5]; [17] -1% | [5]; at 11.0 µM 6% | [6]; at 1.2 µM -89% | [6]; at 3.7 µM -62% | [6]; [17] 13% | [6]; at 11.0 µM -6% | [7]; at 1.2 µM -19% | [7]; at 3.7 µM -1% | [8]; [17] 10% | [9]; at 1.2 µM -6% | [9]; at 3.7 µM -11% | [9]; at 11.0 µM 25% | [10]; [17] 7% | [11]; at 1.2 µM -40% | [11]; at 3.7 µM -60% | [11]; [17] -5% | [11]; at 11.0 µM 44% | [12]; at 1.2 µM -2% | [12]; at 3.7 µM -9% | [12]; at 11.0 µM 35% | [13]; at 1.2 µM -78% | [13]; at 3.7 µM -40% | [13]; at 11.0 µM 58% | [14]; at 1.2 µM -35% | [14]; at 3.7 µM -28% | [14]; at 11.0 µM 59% | [15]; [17] 16% | [16]; at 1.2 µM -30% | [16]; at 3.7 µM -20%

CCOC(=O)c1[nH]n(-c2ccccc2)c(=O)c1C=NC(=S)C(N)=S
active: [1]; at 33.0 µM 71% | [1]; at 100.0 µM 97% | [2]; at 100.0 µM 98% | [4]; at 100.0 µM 97% | [5]; at 33.0 µM 90% | [5]; at 50.0 µM 87.5% | [5]; at 100.0 µM 97%
inactive: [1]; at 1.2 µM 24% | [1]; at 3.7 µM 21% | [1]; at 11.0 µM 30% | [2]; at 1.2 µM 19% | [2]; at 3.7 µM 8% | [2]; at 11.0 µM 25% | [2]; at 33.0 µM 29% | [3]; at 1.2 µM -3% | [3]; at 3.7 µM -23% | [3]; at 11.0 µM 5% | [3]; at 33.0 µM 30% | [3]; at 100.0 µM 69% | [4]; at 1.2 µM -6% | [4]; at 3.7 µM -10% | [4]; at 11.0 µM -16% | [4]; at 33.0 µM 34% | [5]; at 1.2 µM 8% | [5]; at 3.7 µM 29% | [5]; [17] -36% | [5]; at 11.0 µM 31% | [5]; [18] 19% | [6]; at 1.2 µM 5% | [6]; at 3.7 µM 5%
